About 83,000 compounds went through this panel and 20% of them were active in at least one assay; those are over-represented in the sample as a whole.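 96-well plates, one dose, 48 hours. Percent growth reported; active if below 10.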 Unmarked numbers belong to inactive results. Activity calls are given as the source filed them.
Assays:
Experiment in all cases: NCI-60 one-dose screen, 48 h (100 = growth as untreated, 0 = no growth, -100 = all killed)
Settings in all cases: 10 µM unless noted
K-562 leukemia = test system: K-562 leukemia
MALME-3M melanoma = test system: MALME-3M melanoma
MDA-MB-231 breast = test system: MDA-MB-231 breast
RXF 393 renal = test system: RXF 393 renal
SF-268 CNS = test system: SF-268 CNS
SF-295 CNS = test system: SF-295 CNS
SF-539 CNS = test system: SF-539 CNS
UACC-257 melanoma = test system: UACC-257 melanoma
M14 melanoma = test system: M14 melanoma
HCT-15 colon = test system: HCT-15 colon
HT29 colon = test system: HT29 colon
SNB-75 CNS = test system: SNB-75 CNS
SNB-19 CNS = test system: SNB-19 CNS
U251 CNS = test system: U251 CNS
PC-3 prostate = test system: PC-3 prostate
SK-MEL-5 melanoma = test system: SK-MEL-5 melanoma
UACC-62 melanoma = test system: UACC-62 melanoma
SK-MEL-28 melanoma = test system: SK-MEL-28 melanoma
SK-MEL-2 melanoma = test system: SK-MEL-2 melanoma

Row | SMILES | growth (K-562 leukemia) | growth (MALME-3M melanoma) | growth (MDA-MB-231 breast) | growth (RXF 393 renal) | growth (SF-268 CNS) | growth (SF-295 CNS) | growth (SF-539 CNS) | growth (UACC-257 melanoma) | growth (M14 melanoma) | growth (HCT-15 colon) | growth (HT29 colon) | growth (SNB-75 CNS) | growth (SNB-19 CNS) | growth (U251 CNS) | growth (PC-3 prostate) | growth (SK-MEL-5 melanoma) | growth (UACC-62 melanoma) | growth (SK-MEL-28 melanoma) | growth (SK-MEL-2 melanoma)
1 | Oc1c(Cl)cc(Cl)c2ccc(CN3CCCCC3)nc12 | 21.9% | 31.4% | 40.4% | 78.2% | 41.9% | 26.5% | 29.1% | 43.1% | 8.72% (active) | 26.7% | 48.3% | 83.3% | 44.1% | 30.6% | 56.8% | 33.1% | 4.28% (active) | 28.7% | 84.1%
2 | O=C(CN1CCOCC1)NNc1ncnc2ccccc12 | 0.401% (active) | -74.5% (active) | 2.91% (active) | -39.7% (active) | 97.4% | 95.9% | 82.1% | 86.3% | 55.2% | 70.8% | 92% | 72.7% | 102% | 85.3% | 78.3% | 98.2% | 83.1% | 71.1% | 96.3%
3 | C=CCn1c(SCC(=O)c2ccc(Br)cc2)nnc1-c1c[nH]c2ccccc12 | 85.5% | 90.7% | 96.9% | 113% | 102% | 93.2% | 91.8% | 108% | 97.4% | 99% | 104% | 106% | 100% | 99.9% | 78.3% | 95.9% | 83.1% | 96.1% | 115%
4 | COc1ccc(/C=C2\SC(=Nc3cc(C)on3)NC2=O)cc1 | 100% | 95.9% | 106% | 102% | 104% | 95.2% | 99.3% | 96.7% | 92.2% | 99.3% | 108% | 97% | 96.4% | 109% | 96.7% | 99.3% | 95.1% | 106% | 115%
5 | Cc1cccc2sc(/N=C(\N)C(Cl)(Cl)Cl)nc12 | 100% | 102% | 96.2% | 120% | 94.5% | 94.4% | 99.4% | 104% | 101% | 102% | 105% | 81.6% | 90.3% | 95.1% | 103% | 99.6% | 97.6% | 112% | 118%
6 | Cc1c(NC(=O)CSc2nc3sc4c(c3c(=O)n2-c2ccc(Cl)cc2)CCCC4)c(=O)n(-c2ccccc2)n1C | 90.2% | 102% | 93.4% | 104% | 80.3% | 95.5% | 89.5% | 102% | 95.2% | 93.3% | 101% | 72.6% | 79.7% | 104% | 94.4% | 87.2% | 83.1% | 89.2% | 110%
7 | N#Cc1c(-c2ccc(F)cc2)nc2c(C#N)c(Nc3ccccc3)nn2c1N | 99.5% | 113% | 109% | 110% | 95.3% | 99.3% | 97.3% | 106% | 109% | 98.7% | 102% | 101% | 96.3% | 104% | 96.7% | 99.2% | 99.8% | 102% | 105%
8 | CN1C(=S)N(C)C2C1NN=C1SC(c3ccccc3)=CC(=O)N12 (centres undefined) | 57.4% | 97.7% | 83.3% | 97.8% | 108% | 98% | 90.8% | 99% | 101% | 89.5% | 103% | 115% | 98.9% | 95.1% | 87.5% | 64.3% | 78.3% | 102% | 95.2%
9 | COc1cccc(-c2nn(-c3ccccc3)cc2-c2ccnc(N3CCN(C(=O)c4ccccc4)CC3)c2)c1 | 31.4% | 89.7% | 64% | 95.7% | 94.2% | 89.1% | 87.1% | 101% | 81.2% | 39.8% | 87.2% | 65.9% | 85.5% | 78.4% | 46.6% | 49.8% | 62.4% | 84.2% | 89%
10 | O=C1NC(=C(Cl)Cl)/C(=N/S(=O)(=O)N2CCCCC2CC2(C(F)(F)F)N=N2)N1 (centres undefined) | 2.72% (active) | -71% (active) | -21.4% (active) | -28.8% (active) | 49.3% | 99.3% | -22% (active) | 82.6% | 24.4% | -67.3% (active) | -25.7% (active) | 101% | 40.8% | -1.13% (active) | 60.5% | 95.3% | 38.4% | 7.84% (active) | -4.45% (active)
11 | C/C(=N/NC(N)=S)c1ccc(Nc2nc(SCC(C)C)nc(-c3ccc(F)cc3)c2C#N)cc1 | 4.78% (active) | 24.9% | 15% | -45.4% (active) | 25.3% | -69.8% (active) | -58.6% (active) | 63.3% | 28.3% | 25.2% | 15% | 80.6% | 15.4% | -39.6% (active) | -14.5% (active) | 37.3% | -18.4% (active) | -9.66% (active) | 11.1%
12 | O=C(CSc1nnc(-c2ccc3nc(-c4ccc(Cl)cc4)[nH]c3c2)o1)Nc1ccc(C(=O)/C=C/c2ccc(Cl)cc2)cc1 | 81.4% | 102% | 90.6% | 104% | 99.9% | 93% | 84.3% | 107% | 102% | 89.8% | 100% | 90.9% | 99.5% | 82.2% | 87.7% | 93.7% | 83.2% | 106% | 111%
13 | C=CCn1c(SCC(=O)c2ccccc2)nnc1-c1c[nH]c2ccccc12 | 92.6% | 86.6% | 88.8% | 102% | 102% | 96.2% | 97.3% | 97.9% | 97.7% | 96% | 112% | 96.4% | 98.3% | 107% | 89.1% | 96.6% | 81.5% | 105% | 105%
14 | CCN1C(=S)N(c2ccccc2)C2NC(=O)N(/N=C/C=C/c3ccccc3OC)C21 (centres undefined) | 59.2% | 87.2% | 71.9% | 92.4% | 93.9% | 87.9% | 86.3% | 102% | 92.6% | 67.6% | 98.8% | 71.8% | 87.6% | 89.4% | 90.3% | 92.4% | 81.7% | 95.3% | 120%
15 | C#Cc1nc(C2=C(C)C(O)CC2)cs1 (centres undefined) | 114% | 109% | 112% | 95.6% | 108% | 113% | 108% | 102% | 101% | 98.9% | 118% | 96.1% | 104% | 104% | 97.7% | 101% | 94.2% | 105% | 117%
16 | COc1ccc([C@@H]2c3[nH]c4ccccc4c3CC3C(=O)N(C4CCN(Cc5c(F)cccc5F)CC4)CC(=O)N32)c(OC)c1 (some centres undefined) | 62.2% [5.26 µM] | 68% [5.26 µM] | 62.3% [5.26 µM] | 56.4% [5.26 µM] | 55% [5.26 µM] | 67.1% [5.26 µM] | 69.8% [5.26 µM] | 77.4% [5.26 µM] | 26.4% [5.26 µM] | 47.5% [5.26 µM] | 44% [5.26 µM] | 22.3% [5.26 µM] | 64.2% [5.26 µM] | 62% [5.26 µM] | 35.2% [5.26 µM] | -9.17% [5.26 µM] (active) | 78.9% [5.26 µM] | 60.9% [5.26 µM] | 74.5% [5.26 µM]

— PubChem BioAssay (NCI)
